Test results from PubChem BioAssay (Tox21).
Records with an inconclusive call do not appear. The source made the active and inactive calls. Unless noted, the call rests on the fitted dose curve; in most records, active means well fitted curve in the direction sought with a large enough effect in the repeat runs; inconclusive means weak or mixed curves; inactive means no such curve, though single readings can be large; an effect the other way counts as inactive or inconclusive.

Experiments:
[1] = qHTS assay for small molecule agonists of the p53 signaling pathway (AID 651631; calls by dose curve; further: nearly all actives have a fitted effect of over 15% in size; further: potency means the concentration at half of the fitted maximal effect); conditions: HCT-116 p53RE-bla reporter, beta-lactamase FRET ratio, 16 h; series mostly up to 73.3 µM
Summary of the method: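 Beta-lactamase reporter activity under p53 response elements was quantified in HCT-116 cells by FRET fluorescence, following 16 h incubation with test compounds at 37 °C and 2 h substrate development at room temperature.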

[2] = qHTS assay for small molecule agonists of the p53 signaling pathway - cell viability (AID 651633; calls by dose curve; further: nearly all actives have a fitted effect of over 30% in size); conditions: p53RE-bla HCT-116 viability, ATP luminescence, 16 h; series mostly up to 83.3 µM
Summary of the method: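 Viability counter-read: CellTiter-Glo luminescence (30 min, room temperature) in the same p53RE-bla plates. These plates had been exposed to compounds for 16 h at 37 C.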

[3] = qHTS assay for small molecules that induce genotoxicity in human embryonic kidney cells expressing luciferase-tagged ATAD5 - cell viability (AID 651634; calls by dose curve; further: nearly all actives have a fitted effect of over 25% in size); conditions: HEK293T ATAD5-luc cells viability, CellTiter-Fluor, 15.5 h; series mostly up to 83.3 µM
Summary of the method: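 Here HEK293T cells with the ATAD5 luciferase reporter are incubated with test compounds for 15.5 hr, and cytotoxicity is then gauged by measuring protease activity in live cells using fluorescence.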

[4] = qHTS assay for small molecule disruptors of the mitochondrial membrane potential - cell viability (AID 720634; calls by dose curve;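 further: human HepG2 liver cancer cells; nearly all actives have a fitted effect of over 20% in size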); conditions: HepG2 viability, ATP luminescence (CellTiter-Glo), 1 h; series mostly up to 83.2 µM
Summary of the method: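 Viability of HepG2 cells is scored from ATP content by luminescence; cells are exposed to compound for 1 hr at 37 C and 5% CO2, then dosed with m-MPI dye before the CellTiter-Glo reagent.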

[5] = qHTS assay to test for compound auto fluorescence at 590 nm (red) in HepG2 cells (AID 720674); conditions: HepG2 autofluorescence, red 540/590 nm, 1 h; series mostly up to 91.3 µM
Summary of the method: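 1 hr compound incubation on HepG2 cells, 37 C, 5% CO2; plate read ex 540 nm / em 590 nm; intensities reported as Rose Bengal sodium equivalents.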

[6] = qHTS assay to test for compound auto fluorescence at 535 nm (green) in HepG2 cells (AID 720675); conditions: green autofluorescence 485/535 nm, 1 h; series mostly up to 91.3 µM
[7] = qHTS assay to test for compound auto fluorescence at 460 nm (blue) in HEK293 cells (AID 720678); conditions: blue autofluorescence 405/460 nm; series mostly up to 91.3 µM
Summary of the method: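 Auto fluorescence in the blue band was quantified as triamterene equivalency. HEK293 cells were seeded at 2,000/well, dosed after a 4-5 hr attachment, and kept overnight at 37C before the 405/460 nm reading.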

[8] = qHTS assay to test for compound auto fluorescence at 590 nm (red) in HEK293 cells (AID 720679); conditions: red autofluorescence 540/590 nm; series mostly up to 91.3 µM
Summary of the method: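 Autofluorescence equivalency to Rose Bengal sodium, 540/590nm, in HEK293 cells exposed overnight to 23 nL compound per well.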

[9] = qHTS assay for small molecules that induce genotoxicity in human embryonic kidney cells expressing luciferase-tagged ATAD5 (AID 651632); conditions: HEK293T ATAD5-luciferase induction, 16 h; series mostly up to 83.3 µM; further: nearly all actives have a fitted effect of over 15% in size
Summary of the method: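 DMSO vehicle served as the control. HEK293T reporter cells, 16 hr at 37C, then 30 min Amplite at room temperature; ATAD5 induction is measured as luciferase activity.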

[10] = qHTS assay for small molecule disruptors of the mitochondrial membrane potential (AID 720635); conditions: HepG2 mitochondrial membrane potential, Mito-MPS dye ratio; series mostly up to 83.2 µM; further: potency means the concentration at half of the fitted maximal effect
Summary of the method: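 Mitochondrial membrane potential tracked with Mito-MPS dye, red aggregates (ex 540/em 590 nm) against green monomers (ex 490/em 535 nm). Compound treatment 1 hr at 37C, dye 30 min in HepG2.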
On the % scale 0 is the no-effect control and ±100 the full control effect.

Cc1c(C)n(CCN(C)C)c2ccc(C(=O)OCCN(C)C)cc12
inactive: Potency [2] | Potency [3] | Potency [4] | outcome [5] | outcome [6] | Potency [7] | outcome [8]
active: Potency [1] 26.6 µM

CC/C=C\CCCCO
inactive: Potency [1] | Potency [9] | Potency [2] | Potency [3] | Potency [4] | Potency [7] | outcome [8]

C=C(C)[C@@H]1CCC2=CC(=O)C[C@@H](C)[C@]2(C)C1
inactive: Potency [9] | Potency [2] | Potency [3] | Potency [4] | outcome [5]

NC(=S)Nc1cccc2ccccc12
inactive: activation [9] 1.78% [at 8.08 µM] | activity change, negative = cytotoxicity [2] -14.4% [at 8.08 µM] | activity, negative = cytotoxicity [3] -8.88% [at 8.08 µM] | activity change, negative = cytotoxicity [4] 7.63% [at 8.08 µM] | ratio activity, negative = MMP loss [10] -26.9% [at 8.08 µM] | fluorescence, relative to Rose Bengal [5] -0.163% [at 3.72 µM] | fluorescence, % of fluorescein control [6] 0.0274% [at 3.72 µM] | fluorescence, % of fluorescent control [8] -0.0728% [at 3.72 µM]

CCOC(=O)Cn1c(=O)sc2cccc(Cl)c21
inactive: Potency [9] | Potency [2] | Potency [3] | Potency [4] | outcome [5] | outcome [6] | Potency [7] | outcome [8]

N#CCN(CC#N)CCN(CC#N)CC#N
inactive: Potency [9] | Potency [2] | Potency [3] | Potency [4] | outcome [5]

CCCCC=O
inactive: Potency [9] | Potency [2] | Potency [3] | Potency [4] | Potency [10] | outcome [5] | Potency [7] | outcome [8]

COc1ccc(COC=O)cc1
inactive: Potency [9] | Potency [2] | Potency [3] | Potency [4] | Potency [10] | outcome [5] | outcome [6] | Potency [7] | outcome [8]

CC(C)COC(=O)C(C)C
inactive: Potency [9] | Potency [2] | Potency [3] | Potency [4] | Potency [10] | outcome [5] | outcome [6] | Potency [7] | outcome [8]

CCCCCOC(=O)Nc1nc(=O)n([C@@H]2O[C@H](C)[C@@H](O)[C@H]2O)cc1F
inactive: Potency [9] | Potency [2] | Potency [3] | Potency [4] | outcome [5] | outcome [6] | Potency [7]

Cc1cc(C)c(NC(=O)CN(CC(=O)O)CC(=O)O)c(C)c1Br
inactive: Potency [9] | Potency [2] | Potency [3] | Potency [4] | Potency [10] | outcome [5] | outcome [6] | Potency [7] | outcome [8]

Nc1nc(F)nc2c1ncn2[C@@H]1O[C@H](CO)[C@@H](O)[C@@H]1O
inactive: Potency [9] | Potency [2] | Potency [3] | Potency [4] | Potency [10] | outcome [6] | Potency [7] | outcome [8]

CCCC(C)C(=O)O (configuration not stated)
inactive: Potency [9] | Potency [2] | Potency [3] | Potency [4] | outcome [5] | outcome [6] | Potency [7] | outcome [8]

CC1=CCC2C(C1)C2(C)C (configuration not stated)
inactive: Potency [9] | Potency [2] | Potency [3] | Potency [4] | outcome [5] | outcome [6] | Potency [7] | outcome [8]
active: Potency [10] 48.6 µM

O=C(O)c1ccc[n+]([O-])c1
inactive: Potency [9] | Potency [2] | Potency [3] | Potency [4] | Potency [10] | outcome [5] | outcome [6] | Potency [7] | outcome [8]
